{"source": "paper PMC11062922", "about": "(Nature Chemical Biology, 2023)", "set-up_in_all_cases": "species or system human, MV4-11 + K-562 + COLO205 + SK-N-BE2 + OVCAR-8", "key": {"MAP3K1": {"tested_on": "MAP3K1", "details": "read-out: apparent Kd, n = 1"}, "NME2;NME2P1": {"tested_on": "NME2;NME2P1", "details": "read-out: apparent Kd, n = 1"}, "MAP3K6": {"tested_on": "MAP3K6", "details": "read-out: apparent Kd, compound concentrations: 100 nM and 1000 nM (sheet 'Samples'), n = 1"}, "PRKCZ": {"tested_on": "PRKCZ", "details": "read-out: apparent Kd; compound concentrations:100 nM and 1000 nM (sheet 'Samples'); n = 1"}, "CDK4": {"tested_on": "CDK4", "details": "read-out: apparent Kd, compound concentrations: 100 nM and 1000 nM (sheet 'Samples'), n = 1"}, "CAMK2B": {"tested_on": "CAMK2B", "details": "read-out: apparent Kd, compound concentrations: 100 nM and 1000 nM (sheet 'Samples'), n = 1"}, "CAMK2G": {"tested_on": "CAMK2G", "details": "read-out: apparent Kd; compound concentrations: 100 nM and 1000 nM (sheet 'Samples'), CATDS: 2.3496297830239501E-2; n = 1"}, "PIM3": {"tested_on": "PIM3", "details": "read-out: apparent Kd, compound concentrations: 100 nM and 1000 nM (sheet 'Samples'), n = 1"}, "MDN1": {"tested_on": "MDN1", "details": "read-out: apparent Kd, n = 1"}, "PLK1": {"tested_on": "PLK1", "details": "read-out: apparent Kd, compound concentrations: 100 nM and 1000 nM (sheet 'Samples'), n = 1"}, "EPHA7": {"tested_on": "EPHA7", "details": "read-out: apparent Kd; compound concentrations: 100 nM and 1000 nM (sheet 'Samples'), CATDS: 1.2240200797628401E-2; n = 1"}, "ADRBK1": {"tested_on": "ADRBK1", "details": "read-out: apparent Kd, n = 1"}, "NEK1": {"tested_on": "NEK1", "details": "read-out: apparent Kd; compound concentrations:100 nM and 1000 nM (sheet 'Samples'); n = 1"}, "CDK12": {"tested_on": "CDK12", "details": "read-out: apparent Kd, compound concentrations: 100 nM and 1000 nM (sheet 'Samples'), n = 1"}, "ERN2": {"tested_on": "ERN2", "details": "read-out: apparent Kd; compound concentrations:100 nM and 1000 nM (sheet 'Samples'); n = 1"}, "[1]": {"details": "compound concentrations:100 nM and 1000 nM (sheet 'Samples')"}}, "note": "Where two headings read alike, the source gives them in different places.", "data": [{"smiles": "CNCc1ccc(-c2cc(-c3nc(-c4ccc(S(=O)(=O)C(C)C)cc4)cnc3N)on2)cc1", "note": "[VE-822]", "values": [{"measurement": "potency estimated from few doses", "setting": "MAP3K1; [1]", "value": 1260, "unit": "nM"}]}, {"smiles": "CS(=O)(=O)Nc1cccc(-c2ccc3c(NC(=O)C4CC4)n[nH]c3c2)c1", "note": "[SB-742864]", "values": [{"measurement": "potency estimated from few doses", "setting": "NME2;NME2P1; compound concentrations: 100 nM and 1000 nM (sheet 'Samples'), CATDS: 0.103585369709675", "value": 1910, "unit": "nM"}]}, {"smiles": "FC(F)(F)c1ccc(-c2ncn(CCCN3CCOCC3)c2-c2ccncc2)cc1", "note": "[SB-217780]", "values": [{"measurement": "potency estimated from few doses", "setting": "MAP3K6; CATDS: 0.20378278704682301", "value": 1720, "unit": "nM"}]}, {"smiles": "CC(C)Nc1cc(-c2ccc3c(N)n[nH]c3c2)nc(N)n1", "note": "[GSK2221681A]", "values": [{"measurement": "potency estimated from few doses", "setting": "PRKCZ", "value": 1520, "unit": "nM"}]}, {"smiles": "Cc1cccc(Nc2nc(N[C@H]3CCNC3)ncc2C(N)=O)c1.Cl", "note": "[GSK2197149A]", "values": [{"measurement": "potency estimated from few doses", "setting": "NME2;NME2P1; [1]", "value": 1460, "unit": "nM"}]}, {"smiles": "O=C(O)C(F)(F)F.O=C(O)C(F)(F)F.O=c1[nH]ccc2nc(N[C@@H]3CCCNC3)nc(Nc3ccc(S(=O)(=O)N4CCOCC4)cc3)c12.O=c1[nH]ccc2nc(N[C@@H]3CCCNC3)nc(Nc3ccc(S(=O)(=O)N4CCOCC4)cc3)c12", "note": "[GSK2177277A]", "values": [{"measurement": "potency estimated from few doses", "setting": "CDK4; CATDS: 6.3800508588872503E-3", "value": 1600, "unit": "nM"}]}, {"smiles": "Cc1ccccc1C1=C(c2cn(C)c3ccccc23)C(=O)NC1=O", "note": "[RO0317612-000]", "values": [{"measurement": "potency estimated from few doses", "setting": "CAMK2B; CATDS: 0.21692870054448801", "value": 479, "unit": "nM"}]}, {"smiles": "COc1cc[nH]c1/C=C1\\C(=O)Nc2ccc(F)c(C#CC3(O)CCNCC3)c21.Cl", "note": "[RO0282986-001]", "values": [{"measurement": "potency estimated from few doses", "setting": "CAMK2B; CATDS: 2.6528417916085501E-2", "value": 123, "unit": "nM"}, {"measurement": "potency estimated from few doses", "setting": "CAMK2G", "value": 154, "unit": "nM"}]}, {"smiles": "COc1cc(Nc2nccc(N3CCC(NC(=O)c4cccc(NC(C)=O)c4)C3)n2)cc(OC)c1OC", "note": "(stereo not drawn) [GSK1379754A]", "values": [{"measurement": "potency estimated from few doses", "setting": "PIM3; CATDS: 9.0008616948043199E-2", "value": 1470, "unit": "nM"}]}, {"smiles": "Cl.Cl.NC(CNC(=O)c1cc(Br)c(-c2ccnc3[nH]ccc23)s1)c1ccccc1.NC(CNC(=O)c1cc(Br)c(-c2ccnc3[nH]ccc23)s1)c1ccccc1", "note": "(stereo not drawn) [GSK1322949A]", "values": [{"measurement": "potency estimated from few doses", "setting": "CDK4; CATDS: 3.2269694765046902E-2", "value": 1030, "unit": "nM"}, {"measurement": "potency estimated from few doses", "setting": "MDN1; compound concentrations: 100 nM and 1000 nM (sheet 'Samples'), CATDS: 2.3593450099353701E-2", "value": 2300, "unit": "nM"}, {"measurement": "potency estimated from few doses", "setting": "PLK1; CATDS: 2.70929722302506E-2", "value": 1550, "unit": "nM"}]}, {"smiles": "CCn1c(-c2cccnc2O)nc2cnccc21", "note": "[SB-736715]", "values": [{"measurement": "potency estimated from few doses", "setting": "EPHA7", "value": 2080, "unit": "nM"}, {"measurement": "potency estimated from few doses", "setting": "PIM3; CATDS: 1.44947330035029E-2", "value": 1390, "unit": "nM"}]}, {"smiles": "COc1ccc(-c2cc3c(N)ncnc3o2)cc1", "note": "[GW642138X]", "values": [{"measurement": "potency estimated from few doses", "setting": "ADRBK1; compound concentrations: 100 nM and 1000 nM (sheet 'Samples'), CATDS: 0.10043155858125399", "value": 1820, "unit": "nM"}]}, {"smiles": "CC(C)Oc1ccc2c(-c3ccnc(Nc4ccc(N5CCN(C)CC5)cc4)n3)cnn2n1", "note": "[GW696155X]", "values": [{"measurement": "potency estimated from few doses", "setting": "NEK1", "value": 1130, "unit": "nM"}]}, {"smiles": "O=C(O)C(F)(F)F.O=c1[nH]ccc2nc(N[C@@H]3CCNC3)nc(Nc3ccc4c(c3)S(=O)(=O)CC4)c12", "note": "[GSK2181306A]", "values": [{"measurement": "potency estimated from few doses", "setting": "PIM3; CATDS: 5.1317659487183503E-2", "value": 36.4, "unit": "nM"}]}, {"smiles": "CCN(CC)Cc1ccc(Nc2nccc(-c3cnn4ncccc34)n2)cc1", "note": "[GW780056X]", "values": [{"measurement": "potency estimated from few doses", "setting": "CDK12; CATDS: 2.2557982772038999E-2", "value": 899, "unit": "nM"}, {"measurement": "potency estimated from few doses", "setting": "CDK4; CATDS: 1.9618421656054302E-2", "value": 1420, "unit": "nM"}]}, {"smiles": "NS(=O)(=O)c1ccc(NC=C2C(=O)Nc3ccc4ncsc4c32)cc1", "note": "[GW589933X]", "values": [{"measurement": "potency estimated from few doses", "setting": "CDK12; CATDS: 1.98005897918999E-2", "value": 1010, "unit": "nM"}]}, {"smiles": "CC(C)N1CC(=O)N(C)c2cnc(Nc3cccc(S(=O)(=O)CCN4CCOCC4)c3)nc21", "note": "[BI00009348]", "values": [{"measurement": "potency estimated from few doses", "setting": "MAP3K1; compound concentrations: 100 nM and 1000 nM (sheet 'Samples'), CATDS: 5.2672429134220697E-2", "value": 1560, "unit": "nM"}, {"measurement": "potency estimated from few doses", "setting": "MAP3K6; CATDS: 7.2828700738199706E-2", "value": 698, "unit": "nM"}]}, {"smiles": "CCn1c(-c2nonc2N)nc2cncc(Br)c21", "note": "[SB-738004]", "values": [{"measurement": "potency estimated from few doses", "setting": "PRKCZ", "value": 544, "unit": "nM"}]}, {"smiles": "CCC(CC)(CC)n1cnc2c(N)ncnc21", "note": "[SKF-97620]", "values": [{"measurement": "potency estimated from few doses", "setting": "PLK1; CATDS: 2.3248772158463601E-2", "value": 2300, "unit": "nM"}]}, {"smiles": "Nc1nc(-c2ccc3c(N)n[nH]c3c2)cc(N2CCCC(NC(=O)c3ccccc3)C2)n1", "note": "(stereo not drawn) [GSK2286775B]", "values": [{"measurement": "potency estimated from few doses", "setting": "ADRBK1; [1]", "value": 2050, "unit": "nM"}, {"measurement": "potency estimated from few doses", "setting": "ERN2", "value": 1580, "unit": "nM"}, {"measurement": "potency estimated from few doses", "setting": "MDN1; [1]", "value": 1290, "unit": "nM"}]}, {"smiles": "Nc1nccc(-c2ccc3c(N)n[nH]c3c2)n1", "note": "[GSK1034945A]", "values": [{"measurement": "potency estimated from few doses", "setting": "PRKCZ", "value": 1830, "unit": "nM"}]}, {"smiles": "Nc1nc(-c2ccc3c(N)n[nH]c3c2)cc(N2CCCCC2)n1", "note": "[GSK2228768A]", "values": [{"measurement": "potency estimated from few doses", "setting": "NME2;NME2P1; [1]", "value": 1380, "unit": "nM"}]}]}
